Source: PubChem BioAssay AID1478 (National Center for Advancing Translational Sciences (NCATS), 2009)
Where “and” joins values, the source holds several entries; their conditions need not be identical. Equal values may be shown once. Among all 200,000 compounds or so, about 860 (0.43%) were called active. For the sample, actives were picked, then their nearest neighbours and some compounds at random. Unmarked numbers belong to inactive results. Calls follow the shape of the dose curve; as a rule, active = well fitted inhibition curve with a large enough effect; inconclusive = small, poorly fitted or top-dose-only effect; inactive = flat fitted curve, though single readings scatter.

Biological target: Cruzipain (Trypanosoma cruzi) (UniProt P25779)
Assay: qHTS Assay for Promiscuous and Specific Inhibitors of Cruzain (with detergent); also: nearly all actives have a fitted effect of over 40% in size
Conditions: purified cruzain, Z-FR-AMC fluorescence, 0.01% Triton
Experimental: Cruzain (3.4.22.51) is a cysteine protease from the tropical parasite Trypanosoma cruzi. Dual qHTS experiment was performed against the NCGC compound collection in order to 1) identify novel inhibitors of the enzyme and 2) profile the compound collection for promiscuous inhibitors operating via colloidal aggregation (by performing detergent-free and detergent-containing comparison screens). Cruzain was assayed by the use of fluorogenic coumarin-based substrate Z-FR-AMC: proteolytic cleavage releases AMC, whose fluorescence is measured at 360 nm excitation and 450 nm emission. Purified cruzain was supplied by the labs of Prof. James McKerrow and Brian Shoichet, UC San Francisco.
This assay had 0.01% Triton X-100 concentration. See also releated assay "qHTS Assay for Promiscuous and Specific Inhibitors of Cruzain (without detergent)" with 0.00005% Triton X-100.
See following references for additional details:
Assay Provider: Shoichet, Brian; University of California, San Fancisco
Screening Center PI: Austin, C.P.
Screening Center: NIH Chemical Genomics Center [NCGC]
Buffer: 100 mM Sodium Acetate, pH 5.5, 5 mM DTT, Triton X-100 concentration: 0.01%.
Buffer in columns 3 and 4 as negative control (no enzyme).
Substrate solution: 2 uM final concentration of Z-FR-AMC (catalog number I-1160, Bachem) dispensed throughout the plate.
Enzyme: 1.5 nM Cruzain final concentration in columns 1, 2, 5-48. Column 1 is neutral (100% activity). Column 2 contained titration of covalent inhibitor K11777, starting concentration 1 mM, then 1:2 dilution in duplicate).
Three uL of enzyme or buffer were dispensed to 1536-well Greiner black solid bottom plates. Compounds and controls (23 nL) were transferred via Kalypsys PinTool. The plates were incubated for 15 min at room temperature, and then 1 uL of substrate solution was added to start the reaction. The plates were immediately transferred to and read 4 times every 30 seconds for 2 min on ViewLux High-throughput CCD imager (Perkin-Elmer) using 360 nm excitation and 450 nm emission fluorescence protocol. The fluorescence intensity difference between the third and the first time points (time lapse of 60 seconds) was used to compute reaction progress.
Potency is read from the fitted curve at half-maximal effect.

Chain of Cruzipain (Trypanosoma cruzi) (P25779 123-467 limits assumed): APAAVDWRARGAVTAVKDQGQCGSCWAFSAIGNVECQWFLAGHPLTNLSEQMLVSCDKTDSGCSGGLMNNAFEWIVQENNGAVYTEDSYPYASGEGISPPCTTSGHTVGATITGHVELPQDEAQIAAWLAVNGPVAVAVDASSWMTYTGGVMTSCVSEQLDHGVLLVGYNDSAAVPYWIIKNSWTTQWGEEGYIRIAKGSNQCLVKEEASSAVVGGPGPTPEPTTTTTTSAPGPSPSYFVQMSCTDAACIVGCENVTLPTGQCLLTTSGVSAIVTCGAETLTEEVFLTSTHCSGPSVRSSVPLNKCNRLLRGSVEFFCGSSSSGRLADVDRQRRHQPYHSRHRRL

Row | SMILES | max response, negative = inhibition | Potency
1 | CCc1ccc(N(CC)C(=O)CCn2cnc3onc(-c4ccc(F)cc4)c3c2=O)cc1 | -2.73% | –
2 | CCN1CCN(C(c2ccc(C)cc2)c2c(O)cc(C)n(Cc3ccco3)c2=O)CC1 (stereo not drawn) | 0.51% | –
3 | COc1ccc(Cn2c(=O)c3oc4ccccc4c3n(CC(=O)Nc3ccc(F)cc3F)c2=O)cc1 | -0.479% | –
4 | CCOC(=O)c1c(S(=O)(=O)NCC(=O)Nc2ccc(Cl)c(C(F)(F)F)c2)c(C)n(C)c1C | -11.4% | –
5 | Clc1ccccc1SCc1nc2ccccc2[nH]1 | -1.73% | –
6 | CC(=O)NC1=NN(C(C)=O)C(C)(c2ccc(C)cc2)S1 (stereo not drawn) | -0.836% | –
7 | CNc1nc(SC)nc(N(C#N)CC(=O)OC)n1 | – | 17.8 µM (active)
8 | COc1cccc(-c2cc(C(=O)Nc3ccc(C)cc3)[nH]n2)c1 | -0.83% | –
9 | COc1ccccc1NC(=O)CCC(=O)N1CC(C)Oc2ccc(C)cc21 (stereo not drawn) | -2.9% | –
10 | Cc1ccc(-c2noc(-c3nnn(-c4cccc(C(F)(F)F)c4)c3N)n2)cc1 | 0.534% | –
11 | O=C(/C=C/c1ccccc1)c1ccoc1 | -1.4% | –
12 | COc1ccc(CNC(=O)c2cc3cccc(OC)c3oc2=O)cc1 | -0.986% | –
13 | CCOc1ccc(/C=N/NC(N)=S)cc1 | -18.1% | –
14 | O=C(C1COc2ccccc2O1)N(Cc1cccnc1)c1nc2c(F)cc(F)cc2s1 (stereo not drawn) | -3.06% | –
15 | CC(=O)c1c(O)c(C)c(O)c(Cc2c(O)c3c(c(C(=O)/C=C\c4ccccc4)c2O)OC(C)(C)C=C3)c1O | – | 31.6 µM (active)
16 | CC(=O)c1cccc(Nc2ccc3cc(S(=O)(=O)N4CCC(C)CC4)ccc3n2)c1 | -2.76% | –
17 | O=C(/C=C/c1ccccc1)c1ccccc1O | -1.13% and 3.47% | –
18 | O=C1CCCN1CCCNc1ncnc2c1[nH]c1ccccc12 | – | 15.8 µM (active)
19 | COC(=O)c1sccc1S(=O)(=O)N(CC(=O)Nc1ccc(C)c(F)c1)c1ccc(C)c(C)c1 | -3.08% | –
20 | Cc1cc(C)nc(N(C#N)CC(=O)Nc2ccccc2)n1 | 7.7% | –

Row | SMILES | max response, negative = inhibition | Potency
21 | CCOc1ccc(C(NC(=O)c2cc(OC)c(OC)c(OC)c2)c2cc(Cl)c3cccnc3c2O)cc1 (stereo not drawn) | 1.88% | –
22 | CC(=O)NC1=NN(C(C)=O)C(C)(CCS(=O)(=O)c2ccc(Cl)c(Cl)c2)S1 (stereo not drawn) | -3.08% | –
23 | Cc1ccccc1OCC(=O)NCC(=O)OCC(=O)c1ccc2ccccc2c1 | – | 5.01 µM (active)
24 | Cc1cccc(N2CCN(C(=O)CCn3c(=O)c4cccn4c4cccnc43)CC2C)c1 (stereo not drawn) | -4.9% | –
25 | Cc1cc(-c2ccc(C)c(S(=O)(=O)N3c4ccccc4CC3C)c2)on1 (stereo not drawn) | -1.84% | –
26 | CCn1c(=N)c(S(=O)(=O)c2ccc(F)cc2)cc2c(=O)n3ccccc3nc21 | – | 22.4 µM (active)
27 | CCc1ccc(NC(=O)c2cnc3c(-c4ccccc4)c(C)nn3c2C)cc1 | -6.46% | –
28 | Clc1ccc(-c2nnc(SCc3nc4ccccc4s3)o2)cc1 | -2.22% | –
29 | Cc1cccn2c(=O)c3cc(C(=O)NC(C)c4ccccc4)c(=N)n(CCCO)c3nc12 (stereo not drawn) | -22.8% | –
30 | CC(=O)c1nn(-c2ccc(OC(F)(F)F)cc2)nc1Nc1ccccc1 | 1.04% | –
31 | CC(=O)c1ccc(NC(c2ccc(F)cc2)c2nnc(-c3ccccc3)o2)cc1 (stereo not drawn) | -5.26% | –
32 | COc1ccc(-c2nc3scc(CCNS(=O)(=O)c4cc(F)ccc4OC)n3n2)cc1OC | -6.79% | –
33 | CCCNC(=O)c1ccc2c(c1)ncn2-c1ccc(C)cc1C | 0.948% | –
34 | c1cncc(-c2nc(N3CCNCC3)c3ccccc3n2)c1 | -1.38% | –
35 | Cc1c(C(=O)N(C)C)sc2c1c(=O)n(-c1ccc(F)cc1)c(=O)n2CC(=O)N(C)c1ccccc1 | 1.44% | –
36 | COc1ccccc1-n1c(-c2ccc(C)cc2)cn2c3c(=O)n(C)c(=O)n(C)c3nc12 | 0.477% | –
37 | COc1ccc(CC(=O)NCCc2sc3nc(-c4ccc(OC)cc4)nn3c2C)cc1 | -3.58% | –
38 | Cc1nnnn1/C(=C\c1ccccc1)C(=O)OCC(=O)N1CC2(C)CC1CC(C)(C)C2 (stereo not drawn) | -0.133% | –
39 | CCn1c(=N)c(C(=O)NCCCOC)cc2c(=O)n3cccc(C)c3nc21 | – | 31.6 µM (active)
40 | N=c1oc2ccccc2cc1C(=O)N/N=C/c1ccccc1 | -4.25% | –

Row | SMILES | max response, negative = inhibition | Potency
41 | COC(=O)Cc1nc2ccccc2[nH]1 | 8.1% | –
42 | COc1cc(OC)cc(C(=O)Nc2cc3nn(-c4ccccc4)nc3cc2Cl)c1 | 6.82% | –
43 | O=C(CCc1nc(CN2CCN(S(=O)(=O)c3ccc(Br)cc3)CC2)no1)N1CCCCC1 | -0.641% | –
44 | Cc1oc2ccc(O)c(CN3CCCCC3)c2c1C(=O)Nc1cccc(C(F)(F)F)c1 | -4.76% | –
45 | COc1cc(Cl)c(NC(=O)C(NS(=O)(=O)c2cccs2)C(C)C)c(OC)c1 (stereo not drawn) | -0.797% | –
46 | CCOC(=O)c1ccc(-n2c(CCC(=O)O)ccc2-c2ccccc2)cc1 | -12% | –
47 | COc1ccccc1CNC(=O)c1ccc(CS(=O)c2ccccc2Cl)o1 (stereo not drawn) | -8.94% | –
48 | COCCn1c(SCC(=O)c2cc(C)ccc2C)nc2cc(C(=O)NC3CCCC3)ccc2c1=O | -0.0872% | –
49 | O=C(COc1ccccc1)NCCc1nc2ccccc2[nH]1 | – | 15.8 µM (active)
50 | CCOC(=O)N1CCN(C(=O)c2cc3c(ccc4ccccc43)oc2=O)CC1 | -4.28% | –
51 | O=S(=O)(c1ccccc1)c1nc(-c2ccc(Cl)cc2Cl)oc1N1CCCCC1 | -15.9% | –
52 | CNC(=O)c1cc2c(ccc3ccccc32)oc1=N | – | 28.2 µM (active)
53 | Cc1ccc(-n2c(SCC(=O)Nc3ncc(Cl)cc3Cl)nc3ccccc32)cc1 | 0.0613% | –
54 | Cc1nn(C(C)C(=O)NCCc2ccccc2)c(=O)c2c1sc1ccccc12 (stereo not drawn) | -6.56% | –
55 | O=C(CCn1c(=S)[nH]c2ccccc2c1=O)NCCCN1CCCC1=O | 0.249% | –
56 | O=C(CC(c1cccs1)N1Cc2ccccc2C1=O)Nc1ccc(F)cc1F (stereo not drawn) | -5.84% | –
57 | O=C(NCC1CCCO1)/C(=C\c1ccco1)NC(=O)c1ccccc1 (stereo not drawn) | -1.92% | –
58 | CCOc1ccc(CNC(=O)C2CCCN(c3nnc(C)c4c(C)n(-c5ccccc5)nc34)C2)cc1 (stereo not drawn) | -6.21% | –
